Results published in PubChem BioAssay (NCATS).
Results filed as inconclusive are left out. Active and inactive are the calls of the source. The call rests on the fitted dose curve; in most records, active means well fitted curve in the direction sought with a large enough effect; inconclusive means small, poorly fitted or top-dose-only effect, or another doubt; inactive means no such curve, though single readings can be large; an effect the other way counts as inactive or inconclusive.

Experiments:
[1] = qHTS to identify inhibitors of the type 1 interferon - major histocompatibility complex class I in skeletal muscle: primary screen against the NCATS LOPAC collection (AID 1347405);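 further: human myoblasts with HiBiT tag on endogenous HLA-B stimulated by IFN-beta; lytic HiBiT luminescence reporting HLA-B protein level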
In short: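 HLA-B HiBiT myoblasts, IFN-b 4 ng/ml, dexamethasone-free medium; compounds 7-pt 1:4.3 titration, top 46 uM final; 24 h at 37 C; Nano-Glo HiBiT lytic reagent, 10 min RT, luminescence.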

[2] = qHTS for inhibitors of adenylyl cyclases using a fission yeast platform: a pilot screen against the NCATS LOPAC library (AID 1347410)
In short: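 S. pombe CHP2027 (AC9-GNAS-PDE4D2) carrying a PKA-repressed fbp1-GFP reporter was exposed to LOPAC compounds (final up to 57 µM) for 18 h at 30C in the dark, in EMM with histidine, lysine and uracil; GFP gain-of-signal read by laser scanning cytometry.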

[3] = Validation qHTS assay for inhibitors of Activation Induced Cytidine Deaminase (AID): UDG Counterscreen signal (AID 1347427)
In short: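 Fluorescence at 560 nm excitation, 665 nm emission reports UDG signal after 250 mM NaOH (2x) addition and 30 min. Enzymes (AID 1 uM, UDG 2 U/mL, at 4/3x) preincubated 10 min with compound, then 4 h with 4x 250 nM DJC20/DJC23 substrate at room temperature.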

[4] = biological target: Single-stranded DNA cytosine deaminase (Homo sapiens) (UniProt Q9GZX7); assay: Validation qHTS assay for inhibitors of Activation Induced Cytidine Deaminase (AID): AID signal (AID 1347429)
In short: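 AID+UDG coupled FRET deamination; cpds up to 114 uM final; DJC20/DJC23 substrate, 4 hr RT; NaOH stop, 30 min RT; read Ex 540/Em 590.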

[5] = Primary qHTS for inhibitors of La Crosse Virus (LACV) - induced cell death in SH-SY5Y cells (AID 1508616);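 further: top concentration of the series differs between compounds; higher means more rescue of cells from virus-induced death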
In short: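 Cytopathicity rescue screen: compounds pinned onto SH-SY5Y cells, which are then infected with LACV (MOI 0.01) and held 6 days at 37C. Percent activity is scaled between infected DMSO control and uninfected DMSO control.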

Measured: Potency

Sequence of Single-stranded DNA cytosine deaminase (Homo sapiens) (Q9GZX7 whole entry, looked up): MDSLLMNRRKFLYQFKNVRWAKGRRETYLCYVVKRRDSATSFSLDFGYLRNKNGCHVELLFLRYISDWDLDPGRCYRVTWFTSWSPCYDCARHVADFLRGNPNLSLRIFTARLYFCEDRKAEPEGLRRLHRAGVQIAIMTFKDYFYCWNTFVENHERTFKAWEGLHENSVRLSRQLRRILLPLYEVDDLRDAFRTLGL

CCCCCC(O)CCCC(=O)O (stereo not given)
inactive: [1] | [2] | [3] | [4] | [5]

CC(=O)C(C)=O
inactive: [1] | [2] | [3] | [4] | [5]

COc1cc(N)c(Cl)cc1C(=O)OCCN1CCCCC1
inactive: [1] | [2] | [3] | [4] | [5]

CC(=O)O[C@H]1Cc2ccccc2N(C(N)=O)c2ccccc21
inactive: [1] | [2] | [3] | [4] | [5]

OC[C@H]1NC[C@@H](O)[C@@H]1O
inactive: [1] | [2] | [3] | [4] | [5]

O=C(O)C1CCNCC1
inactive: [1] | [2] | [3] | [4] | [5]

CCSC(=N)N
inactive: [1] | [2] | [3] | [4] | [5]

C=C(C)C1CC=C(C(=O)O)CC1 (stereo not given)
inactive: [1] | [2] | [3] | [4] | [5]

O=C(O)CCC(=O)N1CCCC1C(=O)O (stereo not given)
inactive: [1] | [2] | [3] | [4] | [5]

CCCCCCC(=O)OC1CC(C)(C)NC(C)(C)C1
inactive: [1] | [2] | [3] | [4] | [5]

NC(N)=NC(N)=Nc1cccc(Cl)c1
inactive: [1] | [2] | [3] | [4] | [5]

Nc1ncnc2c1nc(Sc1ccc(Cl)cc1)n2[C@H]1OC2COP(=O)(O)O[C@@H]2C1O (stereo not given in full)
inactive: [1] | [2] | [3] | [4] | [5]

CCCN(CCc1ccccc1)C1CCc2c(O)cccc2C1 (stereo not given)
inactive: [1] | [2] | [3] | [4] | [5]

O=[N+]([O-])c1cccc2c(Br)[nH]nc12
inactive: [1] | [2] | [3] | [4] | [5]

CC(C)Cn1c(=O)n(C)c(=O)c2[nH]cnc21
inactive: [1] | [2] | [3] | [4] | [5]

CCCn1c(=O)c(C)cn2nc(N)nc12
inactive: [1] | [2] | [3] | [4] | [5]

O=C(O)/C(=C/c1c(C(=O)O)[nH]c2cc(Cl)cc(Cl)c12)c1ccccc1
inactive: [1] | [2] | [3] | [4] | [5]

NCC(O)c1ccc(O)c(O)c1 (stereo not given)
inactive: [1] | [2] | [3] | [4] | [5]

OCC1NCC(O)C(O)C1O (stereo not given)
inactive: [1] | [2] | [3] | [4] | [5]

CO/N=C(\C(=O)N[C@@H]1C(=O)N2C(C(=O)O)=C(CSc3nc(=O)c(O)nn3C)CSC12)c1csc(N)n1 (stereo not given in full)
inactive: [1] | [2] | [3] | [4] | [5]

N=C(N)c1ccc(N)cc1
inactive: [1] | [2] | [3] | [4] | [5]

O=C(O)C1=CCCN(CCON=C(c2ccccc2)c2ccccc2)C1
inactive: [1] | [2] | [3] | [4] | [5]

N[C@@H](CS(=O)O)C(=O)O
inactive: [1] | [2] | [3] | [4] | [5]

COc1ccc(CCn2nnnc2C2(c3ccc(C)cc3)CC2)cc1
inactive: [1] | [2] | [3] | [4] | [5]
